Giardia killer: Small Molecules that selectively kill Giardia lamblia: qHTS | Giardia lamblia trophozoite viability | activity change, % at 7.66 µM, hits read low | hit rate 0.15% among 340,000; in the data active = activity change below about -80%; inconclusive = between about -30% and that limit;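 note: parasites exposed to compound for two days anaerobically before the ATP read; % is set by controls: 0 for no effect and ±100 for the full control effect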
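Trophozoites 100 cells/well + cpd; 48 hrs, 37 deg C, anaerobic. ATPLite 1-Step added, 15-30 min RT, luminescence read (ATP-based viability).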
CCT modulator: High-Throughput Screening for Modulators of Cytosolic Chaperonin Activity. activity change, % (concentration not given with the values), hits read low. purified chaperonin ATPase assay, HTRF ADP detection, 30 min. hit rate 0.3% among 360,000; in the data active = activity change below about -30%; note: % is set by controls: 0 for no effect and ±100 for the full control effect
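We incubate TRiC, 40 or 20 nM final, with library compounds at 76 uM and 10 uM ATP for 30 min at 37 °C. ADP formed is detected with Transcreener HTRF reagents after 30 min at room temperature.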
Rango-impB inh: qHTS Assay for Inhibitors of Rango (Ran-regulated importin-beta cargo) - Importin beta complex formation | Rango CFP/YFP FRET sensor + importin beta, 45 min | Potency, µM (titrated, usually from 92.2 µM), without a hit: at the top dose inhibition of complex formation | hit rate 0.031% among 340,000;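 note: potency is the fitted concentration of half-maximal effect; 0% = DMSO wells and 100% = buffer wells lacking importin beta; nearly all actives have a fitted effect of over 15% in size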
Target sequence (Q14974 whole entry, looked up): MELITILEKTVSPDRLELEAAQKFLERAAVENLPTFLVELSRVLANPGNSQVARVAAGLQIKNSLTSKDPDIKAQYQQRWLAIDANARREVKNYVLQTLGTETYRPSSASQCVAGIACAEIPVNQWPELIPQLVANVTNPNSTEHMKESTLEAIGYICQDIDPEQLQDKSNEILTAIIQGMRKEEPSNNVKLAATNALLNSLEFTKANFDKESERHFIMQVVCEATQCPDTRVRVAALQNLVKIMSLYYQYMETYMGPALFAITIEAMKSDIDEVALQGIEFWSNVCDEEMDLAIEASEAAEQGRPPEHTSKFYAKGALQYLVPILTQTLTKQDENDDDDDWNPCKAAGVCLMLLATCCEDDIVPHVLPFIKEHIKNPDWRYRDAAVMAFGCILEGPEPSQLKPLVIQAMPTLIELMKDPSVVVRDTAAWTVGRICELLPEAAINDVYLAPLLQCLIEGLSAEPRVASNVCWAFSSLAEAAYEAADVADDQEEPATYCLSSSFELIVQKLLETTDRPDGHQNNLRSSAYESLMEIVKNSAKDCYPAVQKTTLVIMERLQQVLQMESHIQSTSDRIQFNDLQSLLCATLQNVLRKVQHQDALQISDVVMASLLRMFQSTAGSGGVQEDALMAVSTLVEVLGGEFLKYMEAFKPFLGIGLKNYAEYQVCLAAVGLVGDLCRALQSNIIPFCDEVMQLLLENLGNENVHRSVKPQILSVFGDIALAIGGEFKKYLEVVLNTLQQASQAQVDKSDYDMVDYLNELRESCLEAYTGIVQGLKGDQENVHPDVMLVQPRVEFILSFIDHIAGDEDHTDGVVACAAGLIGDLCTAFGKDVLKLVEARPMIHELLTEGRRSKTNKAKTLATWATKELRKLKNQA
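FRET biosensor (snurportin 1 IBB flanked by EYFP and cerulean), 50 nM, with compound 5 min, then 0.125 microM importin beta in PBS, 1 mM DTT, 0.02% Tween-20, 0.1% BSA. CFP/YFP ratio read after 45 min at room temperature; pre-read flags interference.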
MmCpn inh: Inhibitors of TCP-1 ring complex (TRiC) of Methanococcus maripaludis (MmCpn): qHTS | hit rate 0.031% among 330,000 | Chaperonin Mm-Cpn (Methanococcus maripaludis) | purified Mm-Cpn ATPase, ADP Transcreener TR-FRET | Potency, µM (titrated, usually from 76.9 µM), for the others: top-dose activity, negative = inhibition, actives largely listed as inhibitors; active = well fitted inhibition curve with a large enough effect; inconclusive = small, poorly fitted or top-dose-only effect; note: potency is the fitted concentration of half-maximal effect; % is set by controls: 0 for no effect and ±100 for the full control effect; nearly all actives have a fitted effect of over 80% in size
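Eu-cryptate anti-ADP/ADP-d2 competition gives a ratio inversely related to ADP. Enzyme at 25 nM was pre-exposed to compound for 10 min, then given 10 uM ATP for 30 min, 37°C throughout.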
Rango release inh: qHTS Assay for Inhibitors of RanGTP induced Rango (Ran-regulated importin-beta cargo) - Importin beta complex dissociation; Snurportin-1 (Homo sapiens) + GTP-binding nuclear protein Ran (Homo sapiens) + Importin …; Biochemical FRET Rango-importin beta, RanGTP-induced dissociation; Potency, µM (highest dose often 46.1 µM), inactives show top-dose activity change, negative = inhibition; hit rate 0.071% among 340,000; AID 540253, 2011; note: potency is the fitted concentration of half-maximal effect; % of control where 0% means no effect; nearly all actives have a fitted effect of over 45% in size
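Recombinant Rango FRET biosensor (EYFP–snurportin 1 IBB–cerulean CFP10) at 0.1 uM premixed with 0.25 uM importin beta in PBS, 1 mM DTT, 0.02% Tween-20, 0.1% BSA. Compound added 5 min; RanGTP-RCC1 (0.6 uM Ran, 2 mM GTP, 0.2 uM RCC1) then triggers release, read at 45 min.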
Starred values were filed as active, the others as inactive; u = inconclusive; x = no result shown; [ ] = another dose, or the depositor's remark. An excerpt weighted towards active compounds, which were near 0.53% of everything screened. Unless noted, calls come from the whole dose curve.

SMILES | Giardia killer | CCT modulator | Rango-impB inh | MmCpn inh | Rango release inh
O=S1(=O)C2CC3C=CC2(O3)C(O)C(Cc2ccccc2)N1Cc1cccc(F)c1 (configuration not stated) | 20.4 | x | x | x | x
Cc1c(Cl)cccc1NCC(=O)Nc1ccc(Cl)cc1F | 11.9 | 0.1 | 4.8% | -11.9% | -2.0%
O=C(c1sc2ccccc2c1Cl)N(Cc1ccco1)C1CCS(=O)(=O)C1 (configuration not stated) | 1.3 | -2.3 | u | -0.6% | 18.4µM*
O=C1NC(c2cccs2)Nc2sc3c(c21)CCCC3 (configuration not stated) | -19.0 | -93.8* | -1.3% | 1.7% | 11.0%
Oc1ccc(Br)cc1C1C=C(c2ccc3c(c2)OCO3)NC(c2c(F)cccc2Cl)N1 (configuration not stated) | -2.8 | x | x | x | x
CCOC(=O)CNC(=S)N(Cc1ccccc1)Cc1cccnc1 | -7.3 | -33.8* | 1.4% | 1.4% | 0.3%
COc1ccc2[nH]c3c(c2c1)CCNC3(C)CCc1ccc(Cl)nc1 (configuration not stated) | -5.0 | -30.7* | -0.6% | -2.1% | -0.2%
Cc1ccc(C)c(NC(=O)Cn2nnc(-c3ccc(N4CCOCC4)cc3)n2)c1 | -18.7 | -78.5* | -0.5% | -0.1% | -8.8%
Nc1nc(NCc2ccc(Cl)c(Cl)c2)c2[nH]cnc2n1 | -15.9 | x | x | x | x
O=C(O)CCC(=O)Nc1ccc(NC(=O)c2ccc(Cl)cc2Cl)c(Cl)c1 | -19.7 | -134.6* | 11.5% | -10.6% | -7.3%
Cc1ccccc1N1CCN(Cc2ccc([N+](=O)[O-])o2)CC1 | -83.1* | -1.4 | -3.4% | 2.2% | -2.1%
CN1CCC(=O)N(C(CSc2ccc(Br)cc2)Cc2ccccc2)CC1 (configuration not stated) | 10.5 | x | x | x | x
O=S(=O)(c1ccc2c(c1)CCC2)N1CCN(c2nc(-c3ccccc3)nc3ccccc23)CC1 | 14.1 | x | x | x | x
CN(CCO)c1nc(-c2cccs2)nc2ccccc12 | -0.7 | x | x | x | x
CN(C)c1ccc(/C=N/N=C2/NC(=O)/C(=C/c3ccc([N+](=O)[O-])cc3)S2)cc1 | -92.6* | 1.0 | u | 1.3% | -16.8%
CC(=O)c1ccccc1S(=O)(=O)N1CCN(c2nc(-c3cccs3)nc3ccccc23)CC1 | 6.4 | x | x | x | x
Cc1ccccc1Nc1c(-c2ccncc2)nc2ccc(Br)cn12 | 8.4 | -0.8 | 1.0% | -0.8% | 8.1%
CC12CCC=CC1C(c1ccc3ccccc3c1)N(Cc1ccccc1)C2=O (configuration not stated) | 13.4 | x | x | x | x
Cc1ccc(N(C(=O)c2csnn2)C(C(=O)NCc2ccccc2)c2ccccn2)cc1 (configuration not stated) | -2.8 | -0.3 | -0.3% | -0.7% | -1.6%
Cn1nccc1C(=O)Nc1ccc2c(c1)OCO2 | -4.1 | -54.8* | 9.8% | -1.8% | 3.5%
Brc1ccc2nc(-c3ccncc3)c(NC3CCCC3)n2c1 | 9.3 | -36.0* | 1.2% | -1.2% | -3.4%
CC1CC=CC2C1C(=O)N(Cc1ccccc1)C2c1ccc(F)c(/C=C/c2ccccc2)c1 (configuration not stated) | 21.6 | x | x | x | x
CCC(Oc1ccccc1)C(=O)Nc1ncc([N+](=O)[O-])s1 (configuration not stated) | -87.6* | -3.0 | -1.0% | u | -26.3%
Cc1ccn2c(Nc3ccccc3)c(-c3ccccn3)nc2c1 | -13.0 | -37.2* | 5.5% | 0.5% | -8.4%
O=C(O)COc1ccc(/C=N/NC(=O)c2cn(-c3ccccc3)nc2-c2ccccc2)cc1 | -3.0 | 0.6 | 0.9% | -0.1% | 4.7%
SMILES | Giardia killer | CCT modulator | Rango-impB inh | MmCpn inh | Rango release inh
O=C(N/N=C/c1ccncc1)c1cccc(N/N=C/c2ccncc2)c1 | -6.8 | -0.4 | -2.6% | -6.5% | -1.2%
C=CCN(C(C(=O)OC)C(C)C)S(=O)(=O)C=C (configuration not stated) | -15.4 | x | x | x | x
COc1ccc(-c2oc3ccccc3c2C(=O)OCc2ccc(O)cc2)cc1 | -15.6 | 0.5 | -4.9% | -1.6% | 1.1%
CCN(CC)C(=O)Cn1cc(C(=O)C(=O)N(C)C2CCN(C)CC2)c2ccccc21 | 18.5 | -89.6* | 0.3% | 1.1% | 17.7%
COc1ccc(CNC(=O)CSc2ccsc2[N+](=O)[O-])cc1 | u | -1.0 | -1.3% | 0.7% | u
CCOc1ccc(C(=O)OCCN(C)C)cc1 | -12.4 | -32.0* | -0.2% | -0.9% | 8.3%
Cc1cc2ccccn2c1C(=O)c1ccc([N+](=O)[O-])cc1[N+](=O)[O-] | -85.6* | -2.2 | 1.8% | 3.9% | 2.3%
CCOC(=O)Cn1c(-c2cccnc2Cl)nc2cc(C)c(C)cc21 | 18.2 | -33.9* | -0.6% | 0.3% | -5.5%
COc1cccc2ccc(CC(O)(c3ccccc3)c3ccccc3)nc12 | x | -51.6* | x | x | x
Cc1cc(Cl)c2oc(C(=O)N3CCN(C(=O)c4ccco4)CC3)c(C)c2c1 | 21.0 | -0.4 | 1.2% | -2.2% | 1.7%
CS(=O)(=O)N(CC(=O)N1CCN(Cc2ccccc2)CC1)c1ccc(F)cc1 | 2.1 | 0.8 | 3.2% | 1.5% | -11.1%
Fc1cccc(NCCc2c[nH]c3ccccc23)n1 | -1.2 | 1.8 | -4.3% | 1.9% | 16.5%
CC(=O)Nc1ccc(S(=O)(=O)N2CCN(S(=O)(=O)c3ccccc3)CC2)cc1 | -15.4 | -0.5 | -0.9% | 0.2% | 11.8%
Cc1ccc2[nH]c(=O)c(C(c3nnnn3Cc3ccccc3)N3CCc4ccccc43)cc2c1 (configuration not stated) | -7.2 | -3.0 | u | u | u
CC(=O)OCC(NC(=O)C(C)NC(=O)OC(C)(C)C)C1OC(n2ccc(=O)[nH]c2=O)C(OC(C)=O)C1OC(C)=O (configuration not stated) | -28.3 | x | x | x | x
OC(COc1ccc2ccccc2c1Cl)CN1CCOCC1 (configuration not stated) | -7.2 | -31.8* | -0.4% | u | -4.2%
O=[N+]([O-])c1ccccc1S(=O)(=O)N1CCN(c2nc(-c3ccccc3)nc3ccccc23)CC1 | 2.8 | x | x | x | x
Cn1nccc1C(=O)Nc1ccc(Cl)cc1 | -11.3 | 1.3 | 7.5% | 0.7% | -5.3%
Cc1ccc2cc(C(c3nnnn3Cc3ccccc3)N3CCc4ccccc43)c(=O)[nH]c2c1 (configuration not stated) | -11.2 | 0.7 | u | -2.9% | 23.1µM*
O=S(=O)(Nc1cccc2ccccc12)c1cccc2ccccc12 | 3.2 | x | x | x | x
Cc1ccc(C(=O)c2c3ccc(C(F)(F)F)cc3[n+]([O-])n2CCCC(N)=O)cc1 | 41.2 | -1.0 | -1.0% | 2.1% | -4.9%
Cc1ccc(S(=O)(=O)NCC(=O)NCc2cc(=O)n(C)c(=O)n2C)cc1C | -24.1 | -79.5* | 4.3% | -16.2% | 1.0%
COCCn1c(=S)[nH]c2cc(C(=O)N3CCN(Cc4ccccc4)CC3)ccc2c1=O | 4.4 | x | x | x | x
O=C1C2=C(C(c3ccccc3)=NCCN2)C(c2cccc([N+](=O)[O-])c2)N1c1ccccc1 (configuration not stated) | 2.3 | -0.6 | 2.8% | -0.8% | -11.5%
O=C(NNc1ccc(Cl)cc1)C1CCC1 | -8.8 | -36.0* | 8.2% | -1.8% | -7.4%
CC1CCN(C(=O)Nc2ccc3nc(-c4ccco4)c(-c4ccco4)nc3c2)CC1 | -16.3 | x | x | x | x

From PubChem
